Test results reported in PubChem BioAssay AID1159580 (chemical genetic matrix, 2015).
Where “and” joins values, the source holds several entries; their conditions need not be identical. Equal values may be shown once. About 2,000 (36%) of roughly 5,500 compounds were called active. Inconclusive results (about 18%) are left out. Cut-off read from the data, not from the text of the source: active = normalized growth mostly below about 0.91 (no sharp cut-off); inconclusive = no clear call, values can overlap the other calls; inactive = mostly above about 0.92. Some of the results follow.

Test: chemical genetic growth profiling, strain panel (AID 1159580);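 note: tested at 20 µM; growth read once vehicle control cultures reached saturation at 30 °C; 1 = growth at the plate median or of vehicle wells; lower values mean less growth of the strain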
Settings: S. cerevisiae deletion strains, growth OD

Measured: normalized growth

CCC(C)(C)C(=O)O[C@H]1C[C@@H](C)C=C2C=C[C@H](C)[C@H](CC[C@@H]3C[C@@H](O)CC(=O)O3)[C@H]21
inactive: locus YAL013W, strain DEP1, hits give low values 0.99 | locus YAL030W, strain snc1, hits give low values 1.01 | locus YBR009C, strain hhf1, hits give low values 0.912 | locus YBR021W, strain FUR4, hits give low values 0.861 | locus YBR171W, strain sec66, hits give low values 0.998 | locus YBR229C, strain ROT2, hits give low values 1.01 | locus YCL011C, strain gbp2, hits give low values 0.944 | locus YCL029C, strain bik1, hits give low values 1.04 | locus YCL061C, strain MRC1, hits give low values 1.01 | locus YCL069W, strain vba3, hits give low values 0.955 | locus YCR088W, strain abp1, hits give low values 1.02 | locus YDL005C, strain med2, hits give low values 1.02 | locus YDL035C, strain GPR1, hits give low values 0.97 | locus YDL040C, strain nat1, hits give low values 0.997 | locus YDL074C, strain BRE1, hits give low values 0.866 | locus YDL101C, strain DUN1, hits give low values 0.98 | locus YDL134C, strain PPH21, hits give low values 1.01 | locus YDL185W, strain tfp1, hits give low values 0.955 | locus YDL192W, strain arf1, hits give low values 1.02 | locus YDR001C, strain nth1, hits give low values 1.02 | locus YDR069C, strain doa4, hits give low values 1 | locus YDR101C, strain arx1, hits give low values 1.04 | locus YDR150W, strain NUM1, hits give low values 1.01 | locus YDR159W, strain sac3, hits give low values 0.93 | locus YDR162C, strain NBP2, hits give low values 0.937 | locus YDR195W, strain ref2 1.01 | locus YDR297W, strain sur2, hits give low values 0.999 | locus YDR318W, strain mcm21, hits give low values 1 | locus YDR334W, strain swr1, hits give low values 0.941 | locus YDR335W, strain msn5, hits give low values 0.979 | locus YDR388W, hits give low values 1.02 | locus YDR502C, strain sam2, hits give low values 1.02 | locus YEL003W, strain gim4, hits give low values 0.973 | locus YEL037C, strain rad23, hits give low values 1 | locus YEL061C, strain CIN8 (second series), hits give low values 0.988 | locus YEL061C, strain CIN8, hits give low values 0.995 | locus YER016W, strain bim1, hits give low values 0.953 | locus YER110C, hits give low values 1.04 | locus YER111C, strain swi4, hits give low values 1.01 | locus YER155C, strain BEM2 (second series), hits give low values 1 | locus YER155C, strain BEM2, hits give low values 0.996 | locus YER167W, strain BCK2, hits give low values 0.982 | locus YFR010W, strain ubp6, hits give low values 0.973 | locus YGL078C, strain dbp3, hits give low values 1.03 | locus YGL086W, strain mad1, hits give low values 0.991 | locus YGL167C, strain pmr1, hits give low values 1.01 | locus YGL173C, strain kem1, hits give low values 0.997 | locus YGL227W, strain vid30, hits give low values 1.02 | locus YGL240W, strain doc1, hits give low values 1.03 | locus YGL248W, strain PDE1, hits give low values 1.01 | locus YGR078C, strain PAC10, hits give low values 0.966 | locus YGR135W, strain pre9, hits give low values 1.01 | locus YGR252W, strain gcn5, hits give low values 0.983 | locus YHR013C, strain ard1, hits give low values 0.912 | locus YHR030C, strain SLT2, hits give low values 1.02 and 0.921 | locus YHR079C, strain IRE1 (second series), hits give low values 1.03 | locus YHR079C, strain IRE1, hits give low values 0.948 | locus YHR094C, strain hxt1, hits give low values 1.03 | locus YHR129C, strain ARP1, hits give low values 1.02 | locus YHR200W, strain rpn10, hits give low values 1.03 | locus YIL066C, strain RNR3, hits give low values 0.992 | locus YIL073C, strain SPO22, hits give low values 0.902 | locus YIL125W, strain kgd1, hits give low values 1.04 | locus YIR030C, strain dcg1, hits give low values 1.05 | locus YJL092W, strain hpr5, hits give low values 1.01 | locus YJL095W, strain BCK1 (second series), hits give low values 0.951 | locus YJL095W, strain BCK1, hits give low values 0.893 and 0.915 | locus YJL115W, strain asf1, hits give low values 1.02 | locus YJL129C, strain trk1, hits give low values 0.934 | locus YJL134W, strain LCB3, hits give low values 1.01 | locus YJL154C, strain vps35, hits give low values 1.01 | locus YJL164C, strain tpk1, hits give low values 0.919 | locus YJL166W, strain qcr8, hits give low values 0.955 | locus YJL168C, strain set2, hits give low values 1.02 | locus YJL187C, strain SWE1 (second series), hits give low values 0.995 | locus YJL187C, strain SWE1, hits give low values 0.976 | locus YJR043C, strain POL32, hits give low values 1.01 | locus YJR066W, strain TOR1, hits give low values 0.84
active: locus YAL021C, strain ccr4, hits give low values 0.703 | locus YAL026C, strain drs2, hits give low values 0.828 | locus YBL061C, strain skt5, hits give low values 0.855 | locus YBR023C, strain chs3, hits give low values 0.841 | locus YBR231C, strain swc5, hits give low values 0.776 | locus YBR279W, strain paf1, hits give low values 0.851 | locus YCL016C, strain dcc1, hits give low values 0.909 | locus YDR137W, strain rgp1, hits give low values 1.35 [resistant] | locus YDR392W, strain spt3, hits give low values 0.528 | locus YER015W, strain faa2, hits give low values 0.842 | locus YGL253W, strain hxk2, hits give low values 0.787 | locus YGR229C, strain SMI1, hits give low values 0.783 | locus YHR027C, strain rpn1, hits give low values 0.875 | locus YHR142W, strain chs7, hits give low values 0.79
